Source: PubChem
Rows were chosen to be rich in hits. Some 3.1% of all compounds tested hit in one or more screens of this group.
EWS-Fli inh = EWS/Fli transcriptional activity inhibition | A673 NR0B1-luciferase reporter, viability-normalised | inhibition, % at 12.6 µM | hit rate 0.67% among 350,000;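 active means mean inhibition of at least 50% after viability correction, with every replicate also passing that limit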;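 further: firefly luciferase signal divided by Alamar Blue viability fluorescence both relative to DMSO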
LMP1 NFkB inh = inhibitors of Epstein-Barr LMP1-induced NF-kappaB reporter | LMP1-induced NF-kappaB luciferase reporter cells, luminescence | inhibition, % at 12.5 µM | hit rate 0.69% among 350,000; in the data active means inhibition above about 41%;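 further: 0% = neutral control wells and 100% = reference inhibitor control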
LGR2 antag = Drosophila LGR2 receptor signaling inhibition; HEK293 LGR2, CRE-luciferase, bursicon-stimulated, 4 h; inhibition, % at 9.99 µM; hit rate 0.35% among 380,000;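 active means drop in luminescence signal, shown as inhibition above about 50% in the replicate tests, limit read from the data, passing the limit was not always enough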;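 further: agonist challenge used bursicon conditioned medium at about half maximal strength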
PAX8 inh HTS = PAX8 transcriptional activity inhibition; AID 652154; inhibition, % at 12.6 µM; RMG-I TPO-luciferase reporter, SteadyGlo, 24 h; hit rate 1.2% among 360,000;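 active means mean replicate inhibition at least 60% with every replicate also reaching 60%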;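 further: luciferase light reporting Pax8 driven TPO promoter activity; plate controls were median of neutral control wells for no effect and mitoxantrone controls for full effect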
TROY NFkB inh = inhibitors of TROY-dependent NF-kB signaling; inhibition, % at 10 µM; Q293 LMP1-TROYcd NF-kB luciferase reporter, 4 h; hit rate 0.98% among 360,000;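 active means compounds whose plate-normalised and pattern-corrected inhibition of the luciferase reporter signal at the single screening dose is 50% or more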
TWEAK-Fn14 inh = blocks TWEAK-Fn14 interaction in a reporter cell assay; TWEAK-stimulated Fn14 reporter cells, luciferase luminescence, 8 h; inhibition, % at 10 µM; hit rate 2% among 360,000; AID 1159606; in the data active means inhibition above about 50%
* = called active by the depositor; . = no result shown.

SMILES	EWS-Fli inh	LMP1 NFkB inh	LGR2 antag	PAX8 inh HTS	TROY NFkB inh	TWEAK-Fn14 inh
COC(=O)C1=C(SC)N(c2ccc(OC)cc2)C(c2ccccc2)CC1=O (stereo not drawn)	-1.6	7.1	-8.3	18.3	10.1	5.0
c1ccc(CCNc2ncnc3ccccc23)cc1	-8.0	-5.8	-43.2	-138.4	24.8	67.9*
C[C@@H]1CCCCO[C@H](CN(C)C(=O)Nc2cccc3ccccc23)[C@@H](C)CN([C@H](C)CO)C(=O)c2cc(NS(=O)(=O)c3cn(C)cn3)ccc2O1	1.1	.	10.5	1.3	.	.
C[C@H](CO)N1C[C@H](C)[C@H](CN(C)CC2CC2)Oc2c(cccc2N(C)C)C1=O	11.3	.	0.2	-11.6	.	.
O=C(Cc1ccccn1)NCC[C@H]1CC[C@H](NC(=O)Nc2ccc(Cl)cc2)[C@H](CO)O1	.	.	9.1	.	.	.
C[C@H](CO)N1C[C@H](C)[C@H](CN(C)CC2CCCCC2)OCCCC[C@H](C)Oc2ccc(NC(=O)Nc3cccc4ccccc34)cc2C1=O	92.0*	.	-4.3	2.6	.	.
CC(NNC(=S)N1CCN(c2ccccn2)CC1)c1nccc2ccccc12 (stereo not drawn)	25.8	71.9*	-7.2	71.8*	-3.4	9.9
COCC(=O)Nc1ccc2c(c1)[C@@H]1C[C@@H](CC(=O)NCc3ccccn3)O[C@H](CO)[C@@H]1O2	10.1	.	-5.5	-15.4	.	.
CN(C)c1ccc(NC2=C(Cl)C(=O)c3ccccc3C2=O)cc1	36.3	19.9	48.7	33.6	42.5	102.0*
N#Cc1ccc(-c2csc(NC(=O)/C=C/c3cccs3)n2)cc1	.	15.7	22.8	26.7	58.6*	48.4
COc1ccc(/C=N/NC(=O)CCC(=O)Nc2ccccc2)cc1OC	8.8	-4.2	1.0	-4.0	4.0	1.5
C[C@@H]1CCCCO[C@@H](CN(C)Cc2ccc(C(=O)O)cc2)[C@H](C)CN([C@H](C)CO)C(=O)c2cc(NC(=O)Nc3ccc(C(F)(F)F)cc3)ccc2O1	2.4	.	21.2	-14.3	.	.
Cc1ccc(S(=O)(=O)Nc2ccc3c(c2)C(=O)N([C@H](C)CO)C[C@@H](C)[C@H](CN(C)S(=O)(=O)c2ccccc2)OCCCC[C@H](C)O3)cc1	3.1	.	-13.7	79.7*	.	.
CC(C)CCn1cnc2c(oc3nc4c(cc32)CCCC4)c1=O	-7.8	15.4	67.7*	-10.7	55.3*	76.0*
CCOC(=O)c1cnc2ccc(OCC)cc2c1NCc1ccccc1OC	.	33.7	-8.4	9.5	54.0*	71.9*
CCC1(O)C(=O)OCc2c1cc1n(c2=O)Cc2cc3c(N)cccc3nc2-1 (stereo not drawn)	54.7*	72.9*	98.0*	110.0*	72.0*	72.1*
c1ccc(CNCCCNCCCCNCCCNCc2ccccc2)cc1	5.1	9.4	-12.7	86.0*	10.5	-18.3
C[C@@H]1CN([C@H](C)CO)S(=O)(=O)c2ccc(C#Cc3ccc(F)cc3)cc2O[C@@H]1CN(C)C(=O)NC1CCCC1	19.4	.	10.6	.	.	.
CC(SC#N)C(=O)C12CC3CC(CC(C3)C1)C2 (stereo not drawn)	2.6	-10.8	.	-2.9	41.1	72.0*
CCc1cccc2c(C(=O)CN3C(=O)NC4(CCCCCC4)C3=O)c[nH]c12	45.1	-135.7	-16.2	81.8*	-44.1	-114.0
CCOC(=O)N1CCN(c2cc(N3CCOCC3)c(F)cc2[N+](=O)[O-])CC1	6.3	6.9	-2.9	28.0	6.2	50.7*
COCC(=O)N1CCCCN2[C@H](CO)[C@@H](c3ccc(-c4ccc(F)cc4)cc3)[C@H]2C1	.	.	3.4	-3.9	.	.
C[C@@H]1CN([C@@H](C)CO)C(=O)c2cc(NC(=O)Nc3cccc4ccccc34)ccc2O[C@H]1CN(C)C(=O)Nc1ccc(F)cc1	2.2	.	-5.1	.	.	.
Nc1ccccc1SCC(=O)Nc1ccc2c(c1)OCCO2	-36.2	-42.6	39.2	-73.0	57.9*	67.7*
CCCC(=O)Nc1ccc2c(c1)OC[C@@H](C)N(C(=O)c1cnccn1)C[C@H](C)[C@@H](OC)CN(C)C2=O	-3.2	.	-8.3	-9.4	.	.
SMILES	EWS-Fli inh	LMP1 NFkB inh	LGR2 antag	PAX8 inh HTS	TROY NFkB inh	TWEAK-Fn14 inh
C[C@@H]1CN([C@H](C)CO)C(=O)c2cc(N(C)C)ccc2O[C@@H](C)CCCCO[C@H]1CN(C)S(=O)(=O)c1ccc(F)cc1	4.2	.	-6.5	38.7	.	.
O=C(N/N=C/c1ccccn1)c1cc(-c2ccc(Cl)cc2)nc2ccccc12	7.2	10.8	-11.1	11.4	46.3	15.8
C/C=C/c1cnc2c(c1)C(=O)N([C@@H](C)CO)C[C@@H](C)[C@H](CN(C)Cc1ccc(F)cc1)O2	0.8	.	-22.7	0.0	.	.
CC1CCc2c(sc(NC(=O)Cn3nc(C(=O)O)c4ccccc4c3=O)c2C#N)C1 (stereo not drawn)	-27.5	-2.5	-14.5	0.8	-28.5	-62.7
COc1ccc(C(=O)NCCn2cc(SCC(=O)NCc3ccco3)c3ccccc32)cc1	.	-4.5	.	.	63.7*	45.5
CC1Oc2ccccc2C=C1/C=N/Nc1ccc(C(=O)O)cc1 (stereo not drawn)	-43.5	-13.1	-93.6	-56.1	-9.8	61.0*
COc1cccc2c1C(CO)N1C(C#N)C3CC(C(=O)O)C(C1C2)N3C (stereo not drawn)	23.5	88.7*	91.9*	.	51.4*	101.7*
COc1ccc(OC)c(Nc2nc(N)nc(CSc3nnc(N)s3)n2)c1	-11.5	-5.0	-23.0	.	0.1	16.4
COc1ccc(NC(=O)Nc2ccc3c(c2)C(=O)N([C@H](C)CO)C[C@@H](C)[C@H](CN(C)S(=O)(=O)c2cn(C)cn2)OCCCC[C@H](C)O3)cc1	-4.5	.	-4.8	9.0	.	.
Cc1ccc(S(=O)(=O)NCC[C@@H]2CC[C@@H](NC(=O)C3CCOCC3)[C@H](CO)O2)cc1	6.7	.	12.4	-8.6	.	.
Cc1cc(C(=O)Cn2cc(C(F)(F)F)ccc2=O)c(C)n1-c1ccccc1	-20.0	12.7	-11.0	4.3	2.9	7.2
Cc1noc(C)c1S(=O)(=O)N(C)C[C@@H]1Oc2c(NS(=O)(=O)c3cn(C)cn3)cccc2C(=O)N([C@@H](C)CO)C[C@@H]1C	-7.6	.	3.3	.	.	.
C[C@H]1CCCCO[C@H](CN(C)C(=O)Nc2cccc3ccccc23)[C@@H](C)CN([C@@H](C)CO)C(=O)c2cc(NS(=O)(=O)c3ccc(Cl)cc3)ccc2O1	15.0	.	-0.1	81.6*	.	.
C[C@@H](NC(=O)C[C@@H]1C=C[C@H](NC(=O)C2CCC2)[C@@H](CO)O1)c1ccccc1	-5.9	.	-8.6	-9.1	.	.
Cc1cccc(NC(=O)c2sc(C)nc2C)c1	.	-9.9	.	-135.3	-43.9	-22.5
CC(=O)c1cccc(-c2ccnc3c2CC(C(=O)NCCc2ccccc2)O3)c1 (stereo not drawn)	54.4*	.	-1.5	1.2	6.0	23.7
